Reference: PubChem BioAssay AID1159580 (chemical genetic matrix, 2015)
Out of some 5,500 compounds screened, about 2,000 (36%) were called active. Not shown: some 18% with an inconclusive outcome. No stated cut-off is given here; in the data, active means normalized growth mostly below about 0.91 (no sharp cut-off); inconclusive means no clear call, values can overlap the other calls; inactive means mostly above about 0.92. This is one part of the list.

Test: chemical genetic growth profiling, strain panel (AID 1159580);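 further: tested at 20 µM; growth read once vehicle control cultures reached saturation at 30 °C; 1 = growth at the plate median or of vehicle wells; lower values mean less growth of the strain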
Conditions: S. cerevisiae deletion strains, growth OD
[1] = locus YJR075W, strain HOC1, active compounds read low
[2] = locus YMR263W, strain SAP30, active compounds read low
[3] = locus YNL153C, strain GIM3, active compounds read low
[4] = locus YNL322C, strain KRE1, active compounds read low
[5] = locus YPL241C, strain CIN2, active compounds read low
[6] = locus YHR030C, strain SLT2, active compounds read low
[7] = locus YBR229C, strain ROT2, active compounds read low
[8] = locus YDL101C, strain DUN1, active compounds read low
[9] = locus YDL134C, strain PPH21, active compounds read low
[10] = locus YDR150W, strain NUM1, active compounds read low
[11] = locus YEL061C, strain CIN8, active compounds read low
[12] = locus YGR078C, strain PAC10, active compounds read low
[13] = locus YHR087W, strain rtc3, active compounds read low
[14] = locus YJR043C, strain POL32, active compounds read low
[15] = locus YLR039C, strain RIC1, active compounds read low
[16] = locus YLR058C, strain SHM2 (second series), active compounds read low
[17] = locus YLR085C, strain ARP6, active compounds read low
[18] = locus YLR262C, strain YPT6, active compounds read low
[19] = locus YML094W, strain GIM5, active compounds read low
[20] = locus YMR219W, strain ESC1, active compounds read low
[21] = locus YNL298W, strain CLA4 (second series), active compounds read low
[22] = locus YNR030W, strain Alg12, active compounds read low
[23] = locus YPL055C, strain LGE1, active compounds read low
[24] = locus YPR135W, strain CTF4, active compounds read low

Measured: normalized growth

C[C@@H]1O[C@H](C[N+](C)(C)C)CS1
inactive: locus YAL040C, strain CLN3, active compounds read low 1.02 | locus YCL061C, strain MRC1 (second series), active compounds read low 1.01 | locus YDR363W, strain ESC2, active compounds read low 1.03 | locus YER002W, strain NOP16, active compounds read low 0.997 | [1] 1.02 | [2] 1.01 | [3] 1.01 | locus YNL175C, strain NOP13, active compounds read low 1.01 | locus YNL197C, strain WHI3, active compounds read low 1.01 | locus YNL224C, strain SQS1, active compounds read low 0.993 | [4] 1.02 | locus YOR083W, strain WHI5 (second series), active compounds read low 1.05 | [5] 1.01

CC(C)(CO)[C@@H](O)C(=O)NCCCO
inactive: [6] 1.09 | locus YHR079C, strain IRE1, active compounds read low 0.97 | locus YJL095W, strain BCK1, active compounds read low 1.01 | locus YJR066W, strain TOR1, active compounds read low 0.936 | locus YLR113W, strain HOG1, active compounds read low 0.968 | locus YNL183C, strain NPR1, active compounds read low 0.932 | locus YOR231W, strain MKK1, active compounds read low 0.998 | locus YPL256C, strain CLN2, active compounds read low 0.988

c1ccc(-c2cc3c(nn2)CCc2nonc2-3)cc1
inactive: locus YAL013W, strain DEP1, active compounds read low 0.979 | [7] 0.984 | [8] 0.992 | [9] 0.985 | [10] 1.01 | [11] 0.985 | [12] 0.992 | [6] 0.784 | [13] 1.01 | locus YJL187C, strain SWE1, active compounds read low 0.975 | [14] 0.984 | [1] 0.966 | [15] 1.04 | [16] 0.978 | [17] 0.886 | [18] 1.02 | [19] 1.04 | [20] 0.985 | [2] 0.958 | [3] 0.99 | [21] 0.965 | [4] 0.987 | [22] 0.986 | [23] 1.09 | [5] 0.988 | [24] 0.988

c1ccc(-c2cc3c(ccc4nonc43)nn2)cc1
inactive: [7] 0.957 | [8] 0.933 | [9] 0.991 | [10] 0.922 | [11] 0.947 | [12] 0.973 | [13] 0.971 | [1] 0.97 | [15] 0.96 | [16] 0.977 | [17] 0.878 | [18] 0.988 | [19] 0.935 | [20] 0.981 | [2] 0.923 | [3] 0.955 | [21] 0.945 | [4] 0.988 | [22] 0.905 | locus YOL006C, strain TOP1, active compounds read low 0.734 | [5] 0.89 | [24] 0.764
active: [6] 0.604 | [14] 0.76 | [23] 0.82
